Records with an inconclusive call do not appear. Activity calls are given as the source filed them. The call rests on the fitted dose curve; in most records, active means well fitted inhibition curve with a large enough effect; inconclusive means small, poorly fitted or top-dose-only effect; inactive means no such curve, though single readings can be large or run the other way.
target: Cytochrome P450 2C19 (Homo sapiens) (UniProt P33261); experiment: qHTS Assay for Inhibitors and Substrates of Cytochrome P450 2C19 (AID 899); conditions: recombinant CYP2C19, luciferin-H EGE luminescence; series mostly up to 11.4 µM; further: nearly all actives have a fitted effect of over 60% in size
How it was run: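 Human CYP2C19 (5nM) with Luciferin-H EGE at 10uM (its KM) in 50mM KPO4 was preincubated with compound for 10 min at 37C. NADPH regeneration started a 60 min 37C reaction. Luciferin was read by luminescence, normalized to 57uM ketoconazole.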
Potency means the concentration at half of the fitted maximal effect.

Cytochrome P450 2C19 (Homo sapiens), sequence (P33261 whole entry, looked up): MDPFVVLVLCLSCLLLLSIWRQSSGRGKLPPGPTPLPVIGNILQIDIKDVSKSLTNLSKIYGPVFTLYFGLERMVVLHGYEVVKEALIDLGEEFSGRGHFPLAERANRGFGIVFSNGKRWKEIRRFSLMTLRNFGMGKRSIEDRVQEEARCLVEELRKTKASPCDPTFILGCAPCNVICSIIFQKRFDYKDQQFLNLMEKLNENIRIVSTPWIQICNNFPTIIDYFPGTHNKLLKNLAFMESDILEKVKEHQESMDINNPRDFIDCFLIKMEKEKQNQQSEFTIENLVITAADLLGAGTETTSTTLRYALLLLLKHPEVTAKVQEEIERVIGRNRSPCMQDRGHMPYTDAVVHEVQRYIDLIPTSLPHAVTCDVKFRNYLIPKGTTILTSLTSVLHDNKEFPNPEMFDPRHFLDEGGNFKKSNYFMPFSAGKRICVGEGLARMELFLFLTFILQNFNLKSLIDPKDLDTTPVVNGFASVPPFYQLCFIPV

Potency, inactive:
CC12C=C(/C=C/c3ccc(Br)cc3)C(C)(C1)C(c1ccc(Br)cc1)CC2=O (centres undefined), C=CCC1(c2ccccc2)Oc2ccc(C)cc2-c2nc3cc(Cl)c(Cl)cc3nc21 (centres undefined), COc1ccc(OCC2CC3C(CCC(C)C3c3ccc(Br)cc3)C(=O)O2)cc1 (centres undefined), CCCCc1nc2c(c3c1CC(C)OC3)CN(CCC(C)C)CC2 (centres undefined), COC(=O)CC1=COC(O)C2C(CO)=CC[C@@H]12 (some centres undefined), COC(=O)NC(CC(C)=O)c1ccc(F)cc1 (centres undefined), CN1CCc2nc(-c3ccccc3)c(-c3ccccc3)cc2C1, CC1CCC2C(=O)N3C(CCC(C)C3c3ccc(-c4ccco4)cc3)C(=O)N2C1c1ccc(-c2ccco2)cc1 (centres undefined)

Potency, active:
COC(=O)[C@@H]1CC[C@H](C)[C@@H](c2ccc(C)cc2)N1C(=O)c1ccc(/C=N\O[C@@H](C)c2cn([C@H](CO)Cc3ccccc3)nn2)cc1 3980 nM, CC12C=C(/C=C/C=C/c3ccccc3)C(C)(C1)C(/C=C/c1ccccc1)CC2=O (centres undefined) 1580 nM, COc1ccc(O[C@H]2C=C[C@@H](c3ccccc3)O[C@H]2COC(=O)CC/C(C)=N\OC[C@@H](O)[C@H]2O[C@H]3OC(C)(C)O[C@H]3[C@@H]2O)cc1 5 nM, Cc1ccc(S(=O)(=O)N[C@@H](CCc2ccccc2)CC(=O)C(C)(C)C)cc1 1580 nM, C=C(C)C(O)/C=C/c1ccc(Br)cc1 (centres undefined) 20 nM, CCOC(=O)OCC1OC(C#Cc2ccccc2)C=CC1Oc1cccc(N(C)C)c1 (centres undefined) 1580 nM

From PubChem BioAssay (NCATS)
